This passage reports growth results from PubChem BioAssay (NCI).

About 83,000 compounds went through this panel and 20% of them were active in at least one assay; those are over-represented in the sample as a whole.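 Growth was measured after 48 h exposure to one concentration of compound in 96-well plates. Values under 10 count as active.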 A number with no mark means an inactive call. Activity calls are given as the source filed them.

This assay concerns HL-60(TB) leukemia. In words: NCI-60 one-dose screen, 48 h (100 = growth as untreated, 0 = no growth, -100 = all killed). Particulars: 10 µM unless noted.
For the molecule `CCN1C(=O)N(CC)C2C1NC(=S)N2/N=C/C=C/c1ccccc1` (stereo not given), the growth is -39.2% (active). Turning to `COc1ccc(C2=NN(C=O)C(c3cccc(Nc4ccnc5cc(Cl)ccc45)c3)C2)cc1` (stereo not given), the growth is -13.1% (active).

Take `Cn1nc(C(F)(F)F)c(-c2cc(C(F)(F)F)cc(C(F)(F)F)c2)c1-c1ccc(OCc2ccc(Cl)cc2)cc1O`: the growth is -39.9% (active). To `Nc1nc(-c2ccccn2)cc(-c2cc(-c3ccccn3)nc(N)n2)n1` belongs 105%. The result for `COC(=O)[C@@H]1CC[C@]2(C)[C@H](CC[C@@H]3O[C@@]32C)[C@@]1(C)CC(=O)c1ccoc1` reads 89.8%; that for `COc1ccc(/C(C)=N/NS(=O)(=O)c2ccc(C)cc2)cc1OC`, 97.6%. For the molecule `CCc1ccc(CCC(=O)Nc2ncc(Cc3cc(Cl)ccc3Cl)s2)o1`, the growth is -44.5% (active). On to `COc1ccc(C(=O)c2cc3c(N)c(C(=O)Nc4ccc(Br)cc4)sc3nc2C)cc1`, for which the growth was 80.2%. The result for `O=C1c2c(c3c4cc(F)ccc4oc3c3[nH]c4ccccc4c23)C(=O)N1O` reads 41.8%. The result for `CCC(C)CC(C)C(=O)c1c(O)ccn(O)c1=O` (stereo not given) reads -0.418% (active). To `COc1ccc(C(=O)/C=C/c2cc3ccccc3n3nnnc23)cc1` belongs 92.1%; to `CC1Cc2ccccc2N1NC(=O)c1ccc(Cl)c(S(N)(=O)=O)c1` (stereo not given), 92.3%; to `COc1ccc(-c2nc(SCC(C)C)nc(Nc3ccc([N+](=O)[O-])cc3)c2C#N)cc1`, 90.5%. For `CN(C)c1ccc2nc3ccc(=[N+](C)C)c([N+](=O)[O-])c-3sc2c1`, the growth was 2.66% (active). The result for `Cc1nc2ccccc2c(/C=C/c2ccc(Cl)cc2)c1C(=O)/C=C/c1ccccc1` reads 5.7% (active). The result for `C=C1c2c(C)nn(-c3ccc(C#CCOC4OC(CO)C(O)C(O)C4O)cc3)c2N(C)C23C[C@H]1C1(C)c4c(C)nn(-c5ccc(C#CCOC6OC(CO)C(O)C(O)C6O)cc5)c4N(C)C(C)(C[C@H]12)C3` (stereo not given in full) reads -22.8% (active). To `Nc1cc2c(cc1N)-c1cc(N)c(N)cc1C2` belongs 103%; to `CC(C)(C)n1cc(-c2ccnc(NCCCNS(=O)(=O)c3cccc4ccccc34)c2)c(-c2cccc(O)c2)n1`, 25.4%; to `Nc1ccc2c(c1Br)Cc1ccccc1-2`, 56.3%.

`NC(=O)c1ccc[n+](Cc2ccc(Cl)cc2Cl)c1`: the growth was 73.1%.

As for `CN(Cc1ccccc1)Cc1ccccc1`, the growth was 93.4%.

Consider `Cc1nccc2c3ccc(OCc4cn(-c5ccc(Cl)cc5)nn4)cc3n(CCCc3ccccc3)c12`, for which the growth was -64.9% (active). Turning to `CSc1nc(N)c2[nH]c(-c3cc4ccccc4[nH]c3=O)nc2n1`, the growth was 88.8%. To `COc1cc2nc(N3CCC[C@H](NC4=CC(=O)c5ccccc5C4=O)C3)nc(N)c2cc1OC` belongs -64.6% (active).

On to `Cc1cccc(C)c1NCc1nnc(-c2ccc(O)cc2)o1`, for which the growth was 111%.
